Assay outcomes (PubChem)
TWEAK Fn14 block: inhibitors of TWEAK-Fn14 signaling, primary screen, luciferase reporter cells, uHTS; inhibition, % at 10 µM; TWEAK-stimulated Fn14 reporter cells, luciferase luminescence, 8 h; actives 2% (n = 360,000); in the data active means inhibition above about 50%
TROY signal inh: inhibitors of TROY-driven NF-kB signaling, primary screen, Q293 LMP1-TROYcd cells, NF-kB luciferase, uHTS | Q293 LMP1-TROYcd NF-kB luciferase reporter, 4 h | inhibition, % at 10 µM | actives 0.98% (n = 360,000);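 active means compounds whose plate-normalised and pattern-corrected inhibition of the luciferase reporter signal at the single screening dose is 50% or more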
HIF-2a inh: HIF-2a reporter inhibitors, primary screen, luminescence, 786-0 RCC cells; actives 0.72% (n = 360,000); 786-0 RCC cells HIF-2a reporter, luciferase luminescence, overnight; AID 624352, 2012; inhibition, % at 18.8 µM;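 active means inhibition of the luminescence signal of 40% or more relative to plate controls, in a single-dose primary screen at 18.75 µM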
CF NFkB block: inhibitors of PAF-induced NF-kB signaling, primary screen, cell-based, GFP fluorescence, uHTS. AID 588850, 2011. KKLEB NF-kB-GFP reporter, GFP fluorescence overnight. actives 0.86% (n = 360,000). inhibition, % at 5 µM;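 active means at least 50% inhibition at 5 µM, scaled per plate between neutral and stimulator controls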;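 further: PAF is a Pseudomonas aeruginosa culture filtrate used as stimulus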
KKLEB tox: cytotoxicity in KKLEB CF airway cells, primary screen, cytotoxicity control for CF NF-kB inhibitor project, cell-based, uHTS, fluorescence assay plates | KKLEB CF airway cells viability, ATPlite luminescence, overnight; active compounds read low; cells stimulated with P. aeruginosa culture filtrate | activity change (cytotoxicity), % at 5 µM | actives 0.36% (n = 360,000) | AID 602141, 2011;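 active means corrected activity change at or below -50% at 5 µM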
Peg3 promoter: Peg3 promoter-driven luciferase inhibitors, primary screen, cell-based, HeLa, luciferase luminescence | HeLa PEG-Prom luciferase reporter, overnight | inhibition, % at 20 µM | actives 1.7% (n = 360,000) | AID 588405, 2011;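 active means inhibition of at least 50% at 20 µM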
A number is an active result; n = inactive; x = no result given. Only some compounds are listed: those with a hit (about 4% of all), similar ones and a draw of the others.

SMILES	TWEAK Fn14 block	TROY signal inh	HIF-2a inh	CF NFkB block	KKLEB tox	Peg3 promoter
COc1cccc(Cn2c(N)c(C#N)c3nc4ccccc4nc32)c1OC	n	65	n	n	n	n
Cc1ccc(S(=O)(=O)NC(=O)C2(C)CCN2C(=O)CC2CCCC2)cc1 (stereo not given)	n	n	n	n	n	n
O=C1C(C=Nc2ccccc2)=C(O)c2ccccc21	61	53	n	n	n	n
Cc1[nH]nc2c1C(c1cccs1)C(C#N)=C(N)O2 (stereo not given)	n	n	n	n	n	n
Cc1ccc2c(c1)[C@H]1[C@H](CO2)[C@H](c2ccccc2)[C@]2(C)C(=O)Nc3cc(F)ccc3C(=O)N12	n	n	n	n	n	68
O=C1CC(c2ccccc2)=NO1	n	n	n	n	n	n
COc1cccc(NC(=O)C2(C)CCN2Cc2cccc(OC)c2F)c1 (stereo not given)	n	n	n	n	n	n
O=C(Nc1cccnc1)c1cn(-c2ccccc2)nc1-c1cccs1	n	n	n	n	n	n
COc1ccc(/C=C2/SC(=S)N(c3ccc(S(=O)(=O)Nc4nccs4)cc3)C2=O)cc1	n	54	n	n	n	n
Fc1ccc(NC(=S)N2CCCN(c3ccc(C(F)(F)F)cn3)CC2)c(F)c1	n	n	n	n	n	n
N#Cc1ccccc1NC(=O)COC(=O)/C=C/c1ccc(S(=O)(=O)N2CCOCC2)cc1	n	n	n	n	n	n
N#C/C(=N\Nc1cccc(C(F)(F)F)c1)C(=O)c1csc(-c2cccnc2)n1	n	66.2	n	53.4	n	n
CN(CC(=O)Nc1ccccc1Cl)C(=O)COC(=O)c1cnccn1	n	n	n	n	n	n
COc1ccc(C[C@H]2CN3C(=NC[C@@H]3Cc3ccccc3)N2CCNC(=O)c2ccc(C)c(Br)c2)cc1	n	n	n	n	n	97
Cc1ccsc1/C=C/c1ccc2cccc(O)c2n1	n	n	n	n	n	80.4
CC(=O)Nc1c([N+](=O)[O-])cc2c3c(cccc13)CC2	n	n	n	n	n	n
CN(C)CCNc1ncnc2oc(-c3ccccc3)c(-c3ccccc3)c12	n	n	n	n	n	71
NC(=O)COC(=O)c1c2c(nc3ccccc13)CCCCC2	n	55	n	n	n	n
COc1ccc(NC2CCCN(C(=O)CCc3ccncc3)C2)cc1OC (stereo not given)	n	n	n	n	n	n
O=C1/C(=C/c2cccnc2)SC(=S)N1C1CCS(=O)(=O)C1 (stereo not given)	65	n	53	72	n	n
CC(C)(C)C(=O)Nc1ccc(/C=C/C(=O)c2ccco2)cc1	54	72	n	n	n	n
COC(=O)C1=C(C)N(Cc2ccccc2)C(=O)N[C@H]1c1ccccc1	n	n	n	n	n	n
COc1ccc2cc3cc(C(=O)NCCc4ccc(OC)c(OC)c4)oc3nc2c1	66	n	n	n	n	53
Cc1cccc(N=C2NC(=O)/C(=C\c3cccs3)S2)c1	n	n	n	n	n	n
COc1ccccc1NC(=O)Nc1nc(CC(=O)N2CCN(c3ccccc3F)CC2)cs1	n	n	n	n	n	52
SMILES	TWEAK Fn14 block	TROY signal inh	HIF-2a inh	CF NFkB block	KKLEB tox	Peg3 promoter
CC(=O)OCC(=O)C1(O)CCC2C3CCC4=CC(=O)C=CC4(C)C3(F)C(O)CC21C (stereo not given)	n	n	n	73	n	n
O=C(Cc1nnc(NC(=O)c2ccccc2)s1)N/N=C/c1ccc(O)cc1	58	n	n	n	n	n
O=C1CC[C@@H]2C[C@@]3(C[C@@H]4CCN1[C@H]24)Nc1cc([N+](=O)[O-])ccc1NC3=NCc1ccccc1	n	n	n	n	n	n
CCCCn1c(N)c(N(CCOC)C(=O)COC(=O)/C=C/c2ccc(Br)cc2)c(=O)[nH]c1=O	n	n	n	n	n	n
CC(O)CNCCCOc1ccc(Cl)cc1C(C)(C)C (stereo not given)	n	n	n	n	n	81
O=C(/C=C/c1ccccc1[N+](=O)[O-])c1ccccc1Br	n	n	n	n	n	96
Cc1ccccc1C(=O)N1CCC(C(=O)OCc2ccccn2)CC1	n	n	n	n	n	n
COc1ccc(S(=O)(=O)N2CCOC23CCN(S(C)(=O)=O)CC3)cc1	n	n	n	n	n	n
CC(=O)c1c(C)[nH]c(C(=O)OCC(=O)Nc2cccc(S(=O)(=O)N(C)C)c2)c1C	n	n	n	n	n	n
N=c1n(Cc2ccccc2)c2ccccc2n1CC(O)COc1ccc(Cl)cc1Cl (stereo not given)	n	60	n	n	n	104
COc1cccc(C(=O)Nc2ccc3c(c2)C(=O)N(CCC(=O)O)C3=O)c1	n	n	n	n	n	n
O=C(CC1C[C@H](C(=O)N2CCOCC2)[C@@]2(CCC3CCCC3)c3[nH]c4ccccc4c3CCN2C1=O)NCc1cccc(C(F)(F)F)c1 (stereo not given in full)	n	n	n	n	n	90
Oc1cc(NCc2ccc(Cl)cc2)cc2cccnc12	n	n	n	n	n	n
Cc1ccc(C)c(/C=N/n2cc(-c3ccccc3)[nH]c2=S)c1	n	53	n	n	n	n
COc1ccc(N2CCN(C(=O)C(=O)c3cc(OC)c4ccccc4c3)CC2)cc1	x	x	n	x	x	x
O=C1NC[C@H](CCCCN2C[C@H](Cc3ccc(O)cc3)N(Cc3ccccc3)C(=O)C2=O)N(CCc2ccccc2)C1=O	n	n	n	x	x	x
CN(C)c1ccc(-c2nnc(-c3cccs3)o2)cc1	63	n	n	n	n	n
CCOC(=O)[C@@H]1[C@H]2COc3ccc(Br)cc3[C@@H]2N2C(=O)N(c3ccc(C)cc3)C(=O)[C@]12C	n	n	n	n	n	n
COC(=O)c1ccc(C(NC(=O)c2cccnc2)NC(=O)c2cccnc2)cc1	59	n	n	n	n	n
Cc1cccc(C)c1NC(=O)C1(C)CSCC(=O)N1CCOc1ccccc1 (stereo not given)	x	x	n	x	x	x
CN1CCc2c(sc(NC(=O)c3ccco3)c2C(N)=O)C1	n	n	n	n	n	n
COc1cc(/C=C/C(=O)OCC(=O)N2c3ccccc3NC(=O)C2(C)C)cc(OC)c1OC	n	n	n	n	n	65
CCCCN(CC)CCCNC(=O)c1cc2c(=O)n(CC)c3ccccc3c2s1	n	n	n	n	n	89
O=C(Nc1cccnc1)c1ccc(Cl)c(S(=O)(=O)N2CCc3ccccc32)c1	n	n	n	n	n	n
